Potency, activity change, negative = inhibition and max response data for 21 molecules are collected here from PubChem BioAssay (NCATS).

Results filed as inconclusive are left out. Calls of active or inactive are those of the source. Unless noted, calls follow the shape of the dose curve; as a rule, active = well fitted curve in the direction sought with a large enough effect; inconclusive = small, poorly fitted or top-dose-only effect, or another doubt; inactive = no such curve, though single readings can be large; an effect the other way counts as inactive or inconclusive.

Test [1] can be described thus: Confirmation and Secondary Assay for Modulators of Hemoglobin Beta Chain Splicing at IVS2 654 locus (AID 910).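 Also: HeLa cells stably carrying EGFP split by mutant beta-globin IVS2-654 intron; per-well total GFP intensity by laser scanning cytometry after 2-day treatment; % of control where 0% means no effect.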 The note with it: HeLa EGFP-654 splicing reporter, GFP fluorescence, 48 h; series mostly up to 46.1 µM. In outline:
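Readout: per-well total peak green fluorescence (488 nm ex, 500–520 nm em) from objects 5–250 µm, reflecting correct splicing of an EGFP-654 reporter. Compounds were applied for 2 days at 37 °C to overnight-plated HeLa EGFP-654 cells; controls were DMSO and 500 nM IVS2-654 PNA.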

The nature of test [2]: Confirmation and Secondary Assay for Modulators of Hemoglobin Beta Chain Splicing at IVS2 705 locus (AID 930).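 Also: HeLa cells stably expressing the EGFP-705 splicing reporter; GFP fluorescence per well restored by corrected splicing of the IVS2-705 intron in EGFP; % of control where 0% means no effect.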 The note with it: HeLa EGFP-705 splicing reporter, GFP fluorescence, 48 h; series mostly up to 46.1 µM. In outline:
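Stable HeLa line with EGFP disrupted by mutant beta-globin intron 2 (705). Overnight attachment, then 2 days of compound at 37C, 5% CO2. Signal: peak GFP intensity summed over objects 5-250 µm.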

Test [3] in a line: qHTS Assay for Lipid Storage Modulators (AID 1519; calls by dose curve; as to activity change, negative = inhibition: % is scaled to controls: 0 for no effect and ±100 for the full control effect). The note with it: Drosophila S3 cells, BODIPY lipid droplet/cell ratio, laser cytometry, cells loaded with oleic acid; for activity change, negative = inhibition: at 57.5 µM (top of the series). In short, it runs like this: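 Cells seeded at 5,000 per well were treated with compounds over a concentration series and loaded with oleic acid (400 uM, as added). Lipid droplet fluorescence (488 nm excitation, 500-530 nm channel) was read by laser-scanning cytometry and normalized to 20 uM Triacsin C.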
(qHTS replaces the single test concentration by a dilution series.)

Test [4] addresses Ubiquitin carboxyl-terminal hydrolase 1 (Homo sapiens) (UniProt O94782). The test can be described thus: Inhibitors of USP1/UAF1: Pilot qHTS (AID 504865).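 Also: rhodamine fluorescence freed from ubiquitin-rhodamine substrate followed over time; top concentration of the series differs between compounds; % is scaled to controls: 0 for no effect and ±100 for the full control effect; nearly all actives have a fitted effect of over 35% in size.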 The note with it: purified USP1/UAF1, Ub-rhodamine cleavage fluorescence; series mostly up to 114 µM. In short, it runs like this: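 USP1/UAF1 complex (1nM) preincubated with compound 15 min at room temperature, then Ub-Rho substrate (150nM final) added. Fluorescence read kinetically at 480/540 nm, 6 reads every 60 seconds. Buffer: 50mM HEPES pH 7.8, 0.5mM EDTA, 0.1 mg/ml BSA, 1mM TCEP, 0.01% Tween-20.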

Where [5] appears, read: measured here: cell count channel max response.
Where [6] appears, read: measured here: lipid channel max response.

Ubiquitin carboxyl-terminal hydrolase 1 (Homo sapiens), sequence (O94782 whole entry, looked up): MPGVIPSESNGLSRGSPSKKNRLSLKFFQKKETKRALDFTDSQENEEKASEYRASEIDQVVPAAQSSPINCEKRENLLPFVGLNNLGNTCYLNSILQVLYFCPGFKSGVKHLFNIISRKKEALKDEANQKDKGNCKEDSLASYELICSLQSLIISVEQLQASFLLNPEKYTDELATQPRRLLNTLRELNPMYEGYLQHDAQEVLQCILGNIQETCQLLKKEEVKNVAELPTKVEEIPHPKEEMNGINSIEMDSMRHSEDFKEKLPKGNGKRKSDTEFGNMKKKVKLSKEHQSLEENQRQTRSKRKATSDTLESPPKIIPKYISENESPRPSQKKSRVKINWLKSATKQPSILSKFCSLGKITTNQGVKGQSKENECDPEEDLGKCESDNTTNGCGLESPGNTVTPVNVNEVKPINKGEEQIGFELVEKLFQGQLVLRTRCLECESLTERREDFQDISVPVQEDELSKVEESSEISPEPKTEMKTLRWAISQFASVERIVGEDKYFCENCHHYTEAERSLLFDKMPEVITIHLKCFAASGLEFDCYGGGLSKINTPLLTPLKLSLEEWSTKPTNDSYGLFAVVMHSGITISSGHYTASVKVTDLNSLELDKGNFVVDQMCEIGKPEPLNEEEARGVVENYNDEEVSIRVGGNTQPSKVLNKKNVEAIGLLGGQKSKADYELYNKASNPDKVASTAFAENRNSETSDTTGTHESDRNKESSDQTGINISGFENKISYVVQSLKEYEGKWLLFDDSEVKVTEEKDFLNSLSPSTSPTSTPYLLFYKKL

In the case of `C[C@]12CCC3c4ccc(OS(=O)(=O)O)cc4CCC3C1CCC2=O` (stereo partly specified), the Potency result in test [1], in test [2] and in test [4] was “inactive” in each case. In addition, the activity change, negative = inhibition in test [3] is 9.98% (inactive). Further, the max response in test [3] (setting [5]) stood at 6.42%; in test [3] (setting [6]), 22.2%.

Regarding `CC1(C)OC2CC3C4CC(F)C5=CC(=O)CC[C@@]5(C)C4C(O)C[C@@]3(C)[C@]2(C(=O)CO)O1` (stereo partly specified), the Potency entry in test [1], in test [2] and in test [4] was “inactive” in each case. In test [3], the activity change, negative = inhibition was 4.43% (inactive). The max response in test [3] (setting [5]) stood at 7.91%; in test [3] (setting [6]), 15.6%.

As to `O=c1c2ccccc2oc2ccccc12`, the Potency entry in test [1], in test [2] and in test [4] was “inactive” throughout. Besides, the activity change, negative = inhibition in test [3] was 15% (inactive). In addition, the max response in test [3] (setting [5]) stood at 9.44%; in test [3] (setting [6]), 28%.

For the molecule `O=C(O)CCC(=O)OC[C@@H](NC(=O)C(Cl)Cl)C(O)c1ccc([N+](=O)[O-])cc1` (stereo partly specified), the Potency result in test [1], in test [2] and in test [4] was “inactive” in each case. For the same molecule, the activity change, negative = inhibition in test [3] was 7.24% (inactive). Also, the max response stood at 16.6% in test [3] (setting [5]) and 25.2% in test [3] (setting [6]).

As for `CC(=O)N[C@@H](Cc1c[nH]c2ccccc12)C(=O)O`, the Potency entry in test [1], in test [2] and in test [4] was “inactive” throughout. Further, in test [3], the activity change, negative = inhibition is 5.86% (inactive). Further, the max response in test [3] (setting [5]) amounted to 17.1%; in test [3] (setting [6]) it was 24.9%.

With `COC(=O)C1C(O)CC[C@@H]2CN3CCc4c([nH]c5ccccc45)C3C[C@@H]12` (stereo partly specified), the Potency result in test [1], in test [2] and in test [4] was “inactive” throughout. Also, the activity change, negative = inhibition in test [3] was 4.48% (inactive). For the same molecule, the max response was 19.7% in test [3] (setting [5]) and 26.3% in test [3] (setting [6]).

With `CC(C)=CCc1c(O)cc(C)oc1=O`, the Potency entry in test [1], in test [2] and in test [4] was “inactive” in each case. For the same molecule, in test [3], the activity change, negative = inhibition was 0.619% (inactive). For the same molecule, the max response in test [3] (setting [5]) stood at 9.29%; in test [3] (setting [6]) it was 11.1%.

`O=C(O)C(O)[C@@](O)(Cc1ccc(O)cc1)C(=O)O` (stereo partly specified): the Potency entry in test [1], in test [2] and in test [4] was “inactive” in each case. Further, in test [3], the activity change, negative = inhibition is 5.41% (inactive). Moreover, the max response came to 10.8% in test [3] (setting [5]) and 18.1% in test [3] (setting [6]).

Turning to `O=C(O)c1cc2cc(Cl)ccc2[nH]1`, the Potency result in test [1], in test [2] and in test [4] was “inactive” each time. Further, the activity change, negative = inhibition in test [3] was 4.59% (inactive). Also, the values for the max response in test [3] (setting [5]) and in test [3] (setting [6]) were 19.5% and 25.3%, respectively.

Turning to `CC(C)C(C)/C=C/C(C)C1CCC2C3=CCC4CC(=O)CC[C@@]4(C)C3CC[C@]21C` (stereo partly specified), the Potency result in test [1], in test [2] and in test [4] was “inactive” throughout. The activity change, negative = inhibition in test [3] was 5.02% (inactive). Moreover, the max response in test [3] (setting [5]) was -0.92%; in test [3] (setting [6]), 5.16%.

Turning to `Nc1nc2ncc(=O)[nH]c2c(=O)[nH]1`, the Potency result in test [1], in test [2] and in test [4] was “inactive” in each case. The activity change, negative = inhibition in test [3] was 4.1% (inactive). In addition, the max response came out at 2.7% in test [3] (setting [5]) and 6.73% in test [3] (setting [6]).

As for `COC(=O)C(N)CS` (stereo unspecified), the Potency entry in test [1], in test [2] and in test [4] was “inactive” throughout. The activity change, negative = inhibition in test [3] is 6.93% (inactive). Moreover, the max response in test [3] (setting [5]) worked out at 11.1%; in test [3] (setting [6]) it was 22.7%.

Consider `CCOC(=O)C(CCc1ccccc1)NC(C)C(=O)N1CCCC1C(=O)O` (stereo unspecified), for which the Potency result in test [1], in test [2] and in test [4] was “inactive” throughout. In test [3], the activity change, negative = inhibition was 10.8% (inactive). In addition, the max response in test [3] (setting [5]) is 9.89%; in test [3] (setting [6]), 24.1%.

As to `COc1ccc(-c2cc(=O)c3c(O)cc(O[C@@H]4OC(COC5OC(C)C(O)C(O)[C@@H]5O)C(O)C(O)C4O)cc3o2)cc1` (stereo partly specified), the Potency entry in test [1], in test [2] and in test [4] was “inactive” throughout. Besides, the activity change, negative = inhibition in test [3] was 5.1% (inactive). The max response was -4.97% in test [3] (setting [5]) and 1.77% in test [3] (setting [6]).

Consider `COC1C=CC23c4cc5c(cc4CN(CC2O)C3C1)OCO5` (stereo unspecified), for which the Potency entry in test [1], in test [2] and in test [4] was “inactive” throughout. In addition, the activity change, negative = inhibition in test [3] was -1.59% (inactive). The max response was 30.3% in test [3] (setting [5]) and 31.3% in test [3] (setting [6]).

Regarding `CC1CCC(C(C)C)[C@H](OC(=O)c2ccccc2)C1` (stereo partly specified), the Potency result in test [1], in test [2] and in test [4] was “inactive” each time. The activity change, negative = inhibition in test [3] was 5.46% (inactive). For the same molecule, the max response in test [3] (setting [5]) amounted to 10.9%; in test [3] (setting [6]) it was 15.1%.

`CC(=O)OC1C(=O)[C@@]2(C)C(O)CC3OC[C@]3(OC(C)=O)C2C(OC(=O)c2ccccc2)[C@]2(O)CC(OC(=O)C(O)C(NC(=O)c3ccccc3)c3ccccc3)C(C)=C1C2(C)C` (stereo partly specified): the Potency result in test [1], in test [2] and in test [4] was “inactive” in each case. Besides, in test [3], the activity change, negative = inhibition was -3.78% (inactive). For the same molecule, the max response in test [3] (setting [5]) is 1.34%; in test [3] (setting [6]), -0.503%.

With `CCC(=O)OCC(=O)C1(OC(=O)CC)C(C)CC2C3C(Cl)CC4=CC(=O)C=C[C@@]4(C)C3C(O)C[C@@]21C` (stereo partly specified), the Potency entry in test [1], in test [2] and in test [4] was “inactive” throughout. The activity change, negative = inhibition in test [3] is 4.4% (inactive). Besides, the max response in test [3] (setting [5]) stood at 1.88%; in test [3] (setting [6]), 8.57%.

Regarding `NCC1O[C@@H](OC2C(N)C[C@H](N)[C@@H](O[C@H]3OC(CO)C(O)C(N)C3O)C2O)C(O)C(O)C1O` (stereo partly specified), the Potency entry in test [1], in test [2] and in test [4] was “inactive” in each case. The activity change, negative = inhibition in test [3] is 12.1% (inactive). In addition, the max response in test [3] (setting [5]) came to 13.1%; in test [3] (setting [6]), 29.6%.

With `CC(=O)[C@]1(O)CCC2C3CCC4=CC(=O)CC[C@@]4(C)C3CC[C@]21C` (stereo partly specified), the Potency entry in test [1], in test [2] and in test [4] was “inactive” throughout. In addition, the activity change, negative = inhibition in test [3] was 5.01% (inactive). The max response in test [3] (setting [5]) was 6.92%; in test [3] (setting [6]), 12.7%.

Take `NC1(C(=O)O)CCCC1`: the Potency result in test [1], in test [2] and in test [4] was “inactive” throughout. Besides, in test [3], the activity change, negative = inhibition was -0.822% (inactive). For the same molecule, the results for the max response in test [3] (setting [5]) and in test [3] (setting [6]) were 7.47% and 7.88%, respectively.
